The source of these data is ChEMBL document CHEMBL4513216, “Probing the Open Global Health Chemical Diversity Library for Multistage-Active Starting Points for Next-Generation Antimalarials” (ACS Infect Dis, 2020).

In all, about 69,000 compounds went through this assay and about 8,600 (12%) showed an effect of 50% or more. The sample as a whole holds a higher share of strong results than the screen did.

The test system of this test is Plasmodium berghei. Kind of test: Screen against P. berghei liver stage (PbLuc), transformed with Luciferase, at 10uM. The test is classed as functional, HepG2. The note with it: tested at 10 uM.
On to `O=C(CCOc1ccccc1Cl)N1CCN(c2cnccn2)CC1`, for which the INHIBITION was -33.7%.
To `O=C(CCn1cccn1)N1CCC(c2nnc(-c3ccsc3)o2)CC1` belongs 5.86%; to `CCN(Cc1nc2c(cnn2C)c(=O)[nH]1)c1ccccc1`, 46.2%.
In the case of `CS(=O)(=O)c1ccc(Cl)c(NC(=O)NCCC2=CCCCC2)c1` it was 0.818%; in that of `COc1cccc(CNC(=O)c2cccnc2SC(C)C)c1`, 7.27%; in that of `COc1ccc2cc(CNCc3c(C)nn(C)c3N(C)C)ccc2c1`, 53%.
To `c1ccc(Cc2noc(CN3CCOC(Cn4cncn4)C3)n2)cc1` (configuration not stated) belongs 13.3%.
Take `O=C(NCCN1CCOCC1)c1cnc(-c2ccccc2F)s1`: the INHIBITION was 41.6%.
In the case of `CCCNCc1ccc(OCc2ccc3c(c2)OCCO3)cc1` it was 25.1%; in that of `c1ccc(-c2nc(CNCC3CCCN3c3cccnn3)co2)cc1` (configuration not stated), -17.7%.
As to `Clc1ccccc1CN1CCc2nc(C3CCCNC3)ncc2C1` (configuration not stated), the INHIBITION is given as 6.32%.
In the case of `CCN(Cc1nc2c(cnn2C)c(=O)[nH]1)c1cccc(C)c1` it was 11.2%.
To `CCC(CC)c1nnc(NC(=O)N2CCCC(NC(C)=O)C2)s1` (configuration not stated) belongs 52%; to `Cn1ncc2c1C(COCC1CC1)CN(Cc1ccoc1)C2` (configuration not stated), 35.8%.
To `NC(=O)c1cc2c(nc1Oc1ccccc1CN1CCCCC1)CCC2` belongs 27.4%.
In the case of `CNc1nc2c(s1)C(=O)CN(C(=O)NCc1ccccc1)C2`, the INHIBITION is given as 42.9%.
In the case of `Cc1occc1C(=O)N1CCc2c(CNc3ncccn3)cncc2C1` it was 4.27%.
To `CC(=O)N1CC=C(n2c(=O)[nH]c3ccccc32)CC1` belongs 21.4%.
In the case of `Cc1cnc(CN(C)C2CCN(Cc3ccc(Cl)s3)C2)o1` (configuration not stated) it was 60%; in that of `Cc1occc1C(=O)NCC1OCCc2cn(C)nc21` (configuration not stated), -14.2%; in that of `CCS(=O)(=O)NCC(=O)N1CCC(c2cc3ccccc3[nH]2)CC1`, -17.8%.
Turning to `CC(C)(C)CC(=O)NCC1CCCS1` (configuration not stated), the INHIBITION amounted to 43.4%.
In the case of `N#Cc1ccccc1CN1CCC2(CC1)CC(c1ccccc1)C(=O)N2` (configuration not stated) it was 62.8%; in that of `Cn1cc(N2CC3(CCN(CC4CCC4)CC3)OCC2=O)cn1`, 42.5%; in that of `Oc1nc(N2CCOCC2)nc2c1CCN(Cc1cccnc1)CC2`, 23.3%.
To `CC(=O)c1cc(CN2C[C@@H]3CC[C@H]2CN(Cc2c(C)noc2C)C3)cs1` belongs -33.5%; to `CCOc1ccc(CNC(=O)N(C)Cc2ncnn2C)cc1C`, 49%; to `Nc1nc(N2CCCCCC2)ncc1C(=O)NCc1ccc(F)c(Cl)c1`, 43.8%.
In the case of `CCn1cc(CN2CCC3(CC2)c2ccccc2CC3O)cn1` (configuration not stated) it was 2.7%.
With `CCCc1cc(CNC2CCN(c3cc(C)nc(N)n3)CC2)on1`, the INHIBITION came to 71.1%.
As for `CC(NCC1CCN(CCO)CC1)c1cccc(Cl)c1` (configuration not stated), the INHIBITION is reported as 40.4%.
In the case of `CCSc1ccc(C(C)NC(=O)CCS(C)(=O)=O)cc1` (configuration not stated) it was 2.91%; in that of `CCc1ccc(-c2ncc3c(n2)N(C)CCN(CCN(C)C)C3=O)cc1`, 79.7%.
To `COc1ccc(C2CCCN2C(=O)NCCCn2cccn2)cc1` (configuration not stated) belongs 56%.
In the case of `COCC1CN(C(=O)Nc2cc(Cl)cc(Cl)c2)CCO1` (configuration not stated) it was -42.9%; in that of `COc1cccc(CNc2nc(C)cc(C)n2)c1OC`, -11.7%; in that of `O=C(C1CCCO1)N1CCCC2(CCN(c3cccnc3)CC2)C1` (configuration not stated), 29.5%.
In the case of `CNS(=O)(=O)c1cccc(C(C)NCc2ccco2)c1` (configuration not stated), the INHIBITION is recorded as 55.1%.
To `COc1ccc(-n2cc3[nH]c(=O)n(Cc4cccc(F)c4)n3c2=O)cc1` belongs -67%; to `Cc1ccc(CN(CCCN2CCOCC2)Cc2cncn2C)o1`, 30.4%.
Turning to `c1cncc(-c2noc(CN3CCc4cncnc4C3)n2)c1`, the INHIBITION was 22.683%.
On to `CC(C#N)CSc1ccccc1NCC(=O)NCc1ccccc1` (configuration not stated), for which the INHIBITION was 14.2%.
Take `CN(C)CCn1c(=O)oc2ccc(NC(=O)c3cc(Cl)c[nH]3)cc21`: the INHIBITION was determined as -31.6%.
In the case of `COc1ccc(C2(C(=O)N3C[C@@H](C(=O)O)[C@H](C(C)C)C3)CC2)cc1` it was -17.3%; in that of `CN(C)C(=O)CN1CCN(C(=O)c2cnn(-c3ccccc3Cl)c2)CC1`, -2.33%; in that of `Clc1cccc(-n2cnnn2)c1N1CCCCC1`, 67.3%.
In the case of `Cn1ccc(C(=O)N2CCC(Cc3cccc4ncccc34)C2)n1` (configuration not stated) it was 23.4%; in that of `CCCOC(=O)N1CCC(c2nnc(Cn3cccn3)n2C2CC2)CC1`, -35.9%; in that of `CCC(C)NC(=O)c1snnc1-c1ccc(OC)cc1` (configuration not stated), 74%.
In the case of `CCCN1CC[C@@H]2[C@@H](CO[C@H]2CNC(=O)c2nccn2C)C1` it was 34%; in that of `N#Cc1ncn(Cc2c(F)cccc2Cl)n1`, 64.4%; in that of `O=C1NCCN1C1CCN(Cc2coc(-c3ccc(F)cc3)n2)CC1`, 52.5%.
